From ChEMBL document CHEMBL3433997, “St. Jude Leishmania screening dataset” (2016)
Where “and” joins values, the source holds several entries; their conditions need not be identical. Equal values may be shown once.

Legend:
Assay type in all cases: functional
[1] = molecular target: Solute carrier family 2, facilitated glucose transporter member 1 (Homo sapiens) (UniProt P11166); experiment: ST_JUDE_LEISH: Cytotoxicity at 2uM final concentration against transgenic Leishmania Mexicana promastigotes LmGLUT1 that are glucose transport deficient and complemented with the human glucose transporter GLUT1. Activity is measured by DNA content using SYBR green in vitro
[2] = molecular target: Hexose transporter 1 (Plasmodium falciparum) (UniProt O97467); experiment: ST_JUDE_LEISH: Cytotoxicity at 2uM final concentration against transgenic Leishmania Mexicana promastigotes LmPfHT that are glucose transport deficient and complemented with the Plasmodium falciparum hexose transporter. Activity is measured by DNA content using SYBR green in vitro
[3] = molecular target: Glucose transporter (Leishmania mexicana) (UniProt O61059); experiment: ST_JUDE_LEISH: Cytotoxicity at 2uM final concentration against transgenic Leishmania Mexicana promastigotes LmGT2 that are glucose transport deficient and complemented with the L. Mexicana glucose transporter 2. Activity is measured by DNA content using SYBR green in vitro

Chain of Solute carrier family 2, facilitated glucose transporter member 1 (Homo sapiens) (P11166 whole entry): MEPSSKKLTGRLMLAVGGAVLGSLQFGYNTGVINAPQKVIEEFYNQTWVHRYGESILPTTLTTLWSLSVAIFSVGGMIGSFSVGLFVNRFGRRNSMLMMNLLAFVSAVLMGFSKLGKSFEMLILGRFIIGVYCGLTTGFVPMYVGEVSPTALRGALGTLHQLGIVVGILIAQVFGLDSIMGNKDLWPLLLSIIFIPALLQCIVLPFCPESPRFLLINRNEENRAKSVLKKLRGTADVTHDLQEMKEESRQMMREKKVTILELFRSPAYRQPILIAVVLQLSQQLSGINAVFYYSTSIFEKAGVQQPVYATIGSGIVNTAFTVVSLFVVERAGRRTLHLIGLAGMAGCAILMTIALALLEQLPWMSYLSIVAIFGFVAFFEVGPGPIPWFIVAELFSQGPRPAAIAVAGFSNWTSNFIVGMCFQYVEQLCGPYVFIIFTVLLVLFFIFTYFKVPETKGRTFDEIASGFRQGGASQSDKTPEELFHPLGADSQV

SMILES | inhibition [1] | inhibition [2] | inhibition [3]
CCCCNC(c1ccc(Cl)cc1)C(O)c1ccc(Cl)cc1 (stereo unspecified) | 8.3% | 8.45% | 9.91%
CC[C@H]1CN2CC[C@@H]1C[C@H]2[C@H](O)c1cc(-c2cc(Cl)cc(Cl)c2)nc2ccc(OC)cc12 | 2.83% | 2.24% | 1%
CCOC(C(=O)OCCN(C(C)C)C(C)C)(c1ccccc1)c1ccccc1 | -0.14% | 0.41% | -0.37%
O=C1Nc2cccc3c2C1(CCCCCN1CC=C(c2c[nH]c4ccccc24)CC1)CCC3 (stereo unspecified) | 14.1% | 10.6% | 12.8%
Cc1ccc(CC(C)NCC(O)c2cccc(C(F)(F)F)c2)c(C)c1 (stereo unspecified) | 1.64% | 0.6% | 0.75%
N#Cc1ccc(N(CCCO)Cc2ccccc2C(F)(F)F)cc1C(F)(F)F | -1.34% | -1.78% | -0.99%
O=C(NC1CCN(CCc2c[nH]c3ccc(F)cc23)CC1)c1ncc(-c2ccccc2)[nH]1 | 4.04% | 4.4% | 3.98%
Clc1ccc2nccc(N3CCC(CN4CCC(c5c[nH]c6ccccc56)CC4)CC3)c2c1 | 0.88% | 0.94% | 2.61%
CCC(C)(C)NC(C)C(O)c1ccc(C(F)(F)F)cc1 (stereo unspecified) | -0.19% | 0.51% | -0.15%
COC(=O)CN(C(=O)/C=C/c1ccc(Cl)c(Cl)c1)C1CCC(CN2CCC(c3c[nH]c4ccccc34)CC2)CC1 (stereo unspecified) | 1.07% | 4.03% | 2.24%
COc1ccc(OC)c(C(O)C(C)NCc2cc(Cl)ccc2O)c1 (stereo unspecified) | 0.78% | 1.14% | 1.94%
N#Cc1ccc(N(CC(=O)NCCc2ccccc2)CC2CC2)c2ccccc12 | 1.68% | 0.73% | 0.87%
COC(=O)c1ccc(CC(C)NCC(O)c2cccc(Cl)c2Cl)cc1 (stereo unspecified) | 3.29% | 2.6% | 3.04%
CCCCCCCSc1ccc(CC(C)NCC(O)c2cccc(Cl)c2)cc1 (stereo unspecified) | 4.14% | 4.49% | 4.37%
Cc1c(C)c2c(c(C)c1O)CC[C@@](C)(C(=O)N1CCC(CN3CCC(c4c[nH]c5ccccc45)CC3)CC1)O2 | -0.93% | -1.76% | -3.6%
CC(=O)Nc1ccc(CN2CCC(N(C)c3cc(NC(=O)c4ccc(F)cc4)ccn3)CC2)cc1 | 1.04% | 2.13% | 2.53%
Cc1ccc(CC(C)(C)NCC(O)c2cccc(C(F)(F)F)c2)cc1 (stereo unspecified) | 2.49% | 2.91% | 3.49%
Oc1ccccc1CN1CCC(CCOC(c2ccccc2)c2ccc(Cl)cc2)CC1 (stereo unspecified) | 38.2% | 23.5% | 13.9%
COc1ccc(CC(C)NCC(O)c2cccc(Cl)c2)cc1C (stereo unspecified) | 7.48% | 5.85% | 7.3%

SMILES | inhibition [1] | inhibition [2] | inhibition [3]
O=C(/C=C/c1ccc(Cl)c(Cl)c1)NC1C2CCC1CC(CN1CCC(c3c[nH]c4ccccc34)CC1)C2 (stereo unspecified) | 3.31% | 4.24% | 2.44%
Cc1cc(-c2ncc[nH]2)ccc1-c1ccc(C(=O)N2CCc3cc4c(cc32)C2(CCN(C)CC2)CO4)cc1 | -2.79% | 1.74% | -0.2%
CC[C@H]1CN2CC[C@H]1C[C@H]2[C@@H](O)c1cc(OCCCN(C)C)nc2ccc(OC)cc12 | -1.68% | -1.68% | -0.74%
OC1(CNCc2ccccc2)CCN(CCc2c[nH]c3ccc(F)cc23)CC1 | 4.9% | 8.31% | 5.83%
O=C(CCCCCc1ccccc1)NC1CCC(CN2CCC(c3c[nH]c4ccccc34)CC2)CC1 (stereo unspecified) | 0.89% | -3.78% | -1.29%
CC[C@H]1CN2CC[C@H]1C[C@H]2[C@H](O)c1cc(Cl)nc2ccc(OC)cc12 | 2.23% | 1.71% | 1.61%
COc1ccc(C[C@H]2NC[C@H](O)[C@H]2OC(C)=O)cc1 | 105% | 103% | 92.1%
COC(=O)c1ccc(CC(C)NCC(O)c2cccc(Oc3cccc(C(F)(F)F)c3)c2)cc1 (stereo unspecified) | 8.83% | 6.86% | 6.56%
O=C(CSc1ccc(Cl)cc1)NC1CCC(CN2CCC(c3c[nH]c4ccccc34)CC2)CC1 (stereo unspecified) | 5.29% | 1.76% | 2.72%
CC(=O)N(Cc1ccccc1-c1ccc(CNCCc2ccccc2)cc1)C1CCN(Cc2ccccc2)CC1 | 2.55% | 2.41% | 1.25%
Oc1cc2c(cc1CN1CCN(Cc3ccccc3)CC1)CCC2 | 0.8% | 1.17% | -1.19%
CCCc1cc(O)c2c3c(c(=O)oc2c1)CN(C)CC3 | 0.29% | 0.97% | 1.39%
O=C(CCc1ccc(Cl)cc1Cl)NC1CCC(CN2CCC(c3c[nH]c4ccccc34)CC2)CC1 (stereo unspecified) | 1.11% and 15.9% | -0.14% and 8.88% | -2.05% and 8.96%
O=C(/C=C/c1ccc(Cl)c(Cl)c1)N1CCC(CN2CCC(c3c(-c4ccc(F)cc4)[nH]c4ccccc34)CC2)CC1 | 0.15% | -1.9% | -4.69%
CN1C(=O)OC[C@@H]1Cc1ccc2[nH]cc(C3=CCN(Cc4ccccc4)CC3)c2c1 | 2.44% | 7.87% | -0.74%
O=C(NC1CCC(CN2CCC(c3c[nH]c4ccccc34)CC2)CC1)NC12CC3CC(CC(C3)C1)C2 (stereo unspecified) | 3.42% | 3.16% | 1.41%
CCCN(CCC)CCOC(=O)C(OCC)(c1ccccc1)c1ccccc1 | 1.8% | 0.63% | -0.33%
COc1ccc(OC)c(C(O)CNC(C)C)c1 (stereo unspecified) | 1.92% | 2.47% | 0.42%
